PubChem BioAssay (NCI)
The panel holds about 83,000 compounds, 20% with a hit somewhere; the sample as a whole holds those more often.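 How to read the values: 0–100, growth inhibition (40 = 60% inhibited); 0, no net growth; -100 to 0, cell death (-40 = 40% of starting cells died; -100 = all dead).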 Unmarked numbers belong to inactive results. Active and inactive are the calls of the source. The calls were made as follows: active = growth percent below 10; inactive = the rest.

How the values were obtained:
Experiment in all cases: NCI-60 one-dose screen, 48 h (100 = growth as untreated, 0 = no growth, -100 = all killed)
SR leukemia = conditions: 10 µM
RPMI-8226 leukemia = conditions: 10 µM
OVCAR-8 ovarian = conditions: 10 µM
OVCAR-5 ovarian = conditions: 10 µM
OVCAR-4 ovarian = conditions: 10 µM
SK-OV-3 ovarian = conditions: 10 µM
IGROV1 ovarian = conditions: 10 µM
OVCAR-3 ovarian = conditions: 10 µM
HS 578T breast = conditions: 10 µM
NCI/ADR-RES ovarian = conditions: 10 µM
T-47D breast = conditions: 10 µM
BT-549 breast = conditions: 10 µM
MDA-MB-435 melanoma = conditions: 10 µM
SW-620 colon = conditions: 10 µM
MCF7 breast = conditions: 10 µM unless noted
HCT-116 colon = conditions: 10 µM
HCC-2998 colon = conditions: 10 µM
KM12 colon = conditions: 10 µM

Row | SMILES | growth (SR leukemia) | growth (RPMI-8226 leukemia) | growth (OVCAR-8 ovarian) | growth (OVCAR-5 ovarian) | growth (OVCAR-4 ovarian) | growth (SK-OV-3 ovarian) | growth (IGROV1 ovarian) | growth (OVCAR-3 ovarian) | growth (HS 578T breast) | growth (NCI/ADR-RES ovarian) | growth (T-47D breast) | growth (BT-549 breast) | growth (MDA-MB-435 melanoma) | growth (SW-620 colon) | growth (MCF7 breast) | growth (HCT-116 colon) | growth (HCC-2998 colon) | growth (KM12 colon)
1 | CCOC(=O)C1OC1c1ccccc1 (configuration not stated) | 98.7% | 113% | 106% | 102% | 101% | 99% | 108% | 101% | 115% | 106% | 98.8% | 102% | 107% | 107% | 96% | 98.6% | 108% | 100%
2 | Cc1cc(N)ccc1-c1ccc(N)cc1C | 95.2% | 108% | 90.7% | 98.4% | 108% | 96.4% | 104% | 99.8% | 90.4% | 92.5% | 98.1% | 92.3% | 102% | 101% | 104% | 105% | 88.4% | 99.7%
3 | Cc1cc(Cc2cc(C)c(N)cc2N)c(N)cc1N | 55.2% | 92.8% | 89.7% | 116% | 111% | 82.2% | 87.5% | 94.9% | 93.8% | 95.8% | 83.5% | 98.3% | 106% | 90.8% | 88.6% | 94.8% | 108% | 99.5%
4 | CCOC(=O)C1=C(Nc2ccc(Br)cc2)C(=O)N(CC)C1 | 97.7% | 99.7% | 95.7% | 91% | 93.7% | 102% | 93.1% | 110% | 97.4% | 93.3% | 107% | 86.9% | 101% | 100% | 105% | 95.9% | 101% | 101%
5 | Sc1ccc(Nc2c3ccccc3nc3ccccc23)cc1 | 80.5% | 44.2% | 106% | 99.2% | 95.6% | 79.2% | 89.3% | 100% | 112% | 51.3% | 38% | 94.6% | 92.8% | 61.3% | 71.7% | 96.4% | 68.9% | 65.5%
6 | Cc1cccc([N+](=O)[O-])c1Cl | 117% | 103% | 99.6% | 96.4% | 109% | 107% | 112% | 106% | 98.1% | 92.8% | 103% | 100% | 91.4% | 100% | 105% | 108% | 86.1% | 104%
7 | CCOc1ccc(/C=C/C(=O)c2ccccc2)cc1 | 40.6% | 9.27% (active) | 95.6% | 106% | 102% | 103% | 74.8% | 93.7% | 120% | 105% | 88.8% | 102% | 89.2% | 96.4% | 70.5% | 83.7% | 92.5% | 80.2%
8 | c1ccc(CN2COc3c(ccc4c3OCN(Cc3ccccc3)C4)C2)cc1 | 5.08% (active) | 21.9% | 23% | 41.8% | 26.3% | 10.1% | 32.1% | 24.6% | 53.6% | 16.6% | 13.1% | 12.6% | 22.1% | 29.8% | 28.5% | 22% | -14.5% (active) | 25.3%
9 | O=C(NN=C1CCCCC1)C(=O)NN=C1CCCCC1 | 83.7% | 99.6% | 100% | 105% | 115% | 101% | 127% | 123% | 115% | 114% | 99.7% | 100% | 117% | 117% | 92.5% | 106% | 113% | 105%
10 | O=C(O)c1ccnc(Br)c1 | 109% | 115% | 103% | 107% | 107% | 101% | 117% | 112% | 107% | 111% | 96.9% | 105% | 104% | 103% | 91.7% | 103% | 107% | 103%
11 | c1ncc2[nH]cnc2n1 | 100% | 91.9% | 95.6% | 96.7% | 110% | 90.8% | 92% | 110% | 114% | 104% | 94.5% | 106% | 108% | 96.7% | 93.5% | 92.4% | 93.7% | 105%
12 | COC(=O)/C=C/C(=O)NC(N)=O | 95.9% | 103% | 99.5% | 98.3% | 98.5% | 96.2% | 116% | 107% | 107% | 109% | 95.3% | 99.4% | 99% | 103% | 94.8% | 103% | 122% | 102%
13 | CC1CCCC(CC(N)=O)CC1 (configuration not stated) | 94.7% | 88.8% | 89% | 104% | 108% | 107% | 114% | 102% | 107% | 105% | 101% | 116% | 104% | 105% | 103% | 98.4% | 102% | 107%
14 | CC1CCC2C(C)(C)C3CC12CC1OC13C (configuration not stated) | 117% | 108% | 105% | 105% | 99.3% | 103% | 114% | 110% | 103% | 107% | 99.3% | 107% | 107% | 98.8% | 102% | 101% | 127% | 111%
15 | CCO/C=C1\SC(=S)N(c2cccc(C)c2)C1=O | 87.9% | 92.4% | 101% | 106% | 100% | 88.7% | 107% | 104% | 103% | 109% | 93.2% | 114% | 103% | 103% | 90.5% | 109% | 106% | 103%
16 | CCOC(=O)CNN | 106% | 110% | 96.1% | 112% | 106% | 108% | 112% | 108% | 105% | 112% | 104% | 108% | 108% | 99.2% | 97.9% | 107% | 106% | 101%
17 | COC(=O)c1ccccc1N(C)C | 78.2% | 100% | 105% | 114% | 101% | 95.7% | 106% | 106% | 105% | 101% | 93.5% | 103% | 108% | 107% | 97.1% | 98.4% | 113% | 107%
18 | NC(N)=Nc1cc2ccccc2c2ccccc12 | 44.3% | 33.5% | 45.9% | 95.8% | 74.4% | 80.2% | 65.2% | 73.1% | 96.4% | 95.1% | 88.1% | 81.2% | 84.8% | 76.6% | 81% | 65.9% | 95.4% | 81%
19 | COc1cc(CN)ccc1O | 89.5% | 81% | 102% | 95.5% | 108% | 93.8% | 78.7% | 105% | 102% | 94.2% | 94.5% | 95% | 99.5% | 103% | 83.7% | 103% | 86.3% | 104%
